Screening results deposited in PubChem by National Center for Advancing Translational Sciences (NCATS).
Only some compounds are listed: those with a hit (about 19% of all), similar ones and a draw of the others.
DT40 TDP1 CPT: growth inhibition of DT40 Tdp1-/-;hTDP1 cells with camptothecin (screen for TDP1 inhibitors); chicken DT40 Tdp1-/-;hTDP1 cells + 20 nM CPT, ATP luminescence, 48 h; AID 686979; actives 12% (n = 420,000); Potency, µM (series often up to 46.2 µM), for inactives: top-dose activity change, negative = growth inhibition, usual class: inhibitors; also: potency is read from the fitted curve at half-maximal effect; nearly all actives have a fitted effect of over 55% in size
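Cell growth measured by CellTiter-Glo luminescence after a minimum 48 h, 37 C compound exposure with 20 nM CPT in Tdp1-knockout DT40 cells stably expressing hTDP1, seeded 400/well; qHTS titration format.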
IL1B secr inh: inflammasome signaling inhibition, IL-1 beta readout; THP-1 LPS/ATP IL-1B secretion, AlphaLISA, 16 h; hits give low values; activity change, % at 57.5 µM; actives 4.7% (n = 360,000); in the data active = activity change below about -50%; inconclusive = mostly about -30% to -49%
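Secreted IL-1B measured by AlphaLISA bead assay after 16 h compound exposure of THP-1 cells; compounds (final up to 57.5 uM) added 1 h before LPS (250 ng/mL) and ATP (1.25 mM) stimulation; lower signal means less secretion.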
HT1080NT lethal: kills 2HG-producing HT-1080-NT fibrosarcoma cells; AID 686970; actives 1.6% (n = 360,000); Potency, µM (series often up to 46.1 µM), for the others: top-dose activity, negative = less viability, hits mostly cytotoxic; HT-1080-NT fibrosarcoma viability, CellTiter-Glo ATP luminescence, 48 h;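 also: NT is the 2HG producing partner of a matched IDH1 knockdown line; potency is read from the fitted curve at half-maximal effect; 0% = DMSO-treated cells and -100% = media-only wells without cells; nearly all actives have a fitted effect of over 55% in size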
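750 cells/well, RPMI + 5% FBS; 2 h settle, compound pin-transfer, 48 h at 37 degrees C. CellTiter-Glo 10 min RT, luminescence. Normalized to DMSO and media-only wells.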
HT1080 IDH1KD tx: HT-1080 IDH1 knockdown cell toxicity (counter line); HT-1080 IDH1 knockdown viability, ATP luminescence, 48 h; Potency, µM (highest dose often 46.1 µM), for the others: at the top dose activity, negative = toxicity, actives largely listed as cytotoxic; actives 2% (n = 360,000);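 also: potency is read from the fitted curve at half-maximal effect; 0% = DMSO wells and -100% = cell-free medium wells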
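Assay cells: HT-1080 with IDH1 knockdown, 750 per well, RPMI/5% FBS. Exposure: 48 h at 37 °C following 2 h pre-incubation. Read: CellTiter-Glo luminescence; fitted concentration-response, curve class assigned.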
DT40 TDP1 no CPT: qHTS for Inhibitors of human tyrosyl-DNA phosphodiesterase 1 (TDP1): qHTS in cells in absence of CPT; Potency, µM (doses to about 46.2 µM), inactives show top-dose activity change, negative = growth inhibition, actives largely listed as inhibitors; AID 686978, 2013; DT40 Tdp1-/- hTDP1 cells, no CPT, ATP luminescence, 48 h; actives 15% (n = 420,000); also: potency is read from the fitted curve at half-maximal effect; nearly all actives have a fitted effect of over 55% in size
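No-CPT arm: Tdp1-/-;hTDP1 DT40 cells (400/well) plus compounds, incubated ≥48 hr at 37 °C. Readout CellTiter-Glo luminescence.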
The depositor's hits bear a star; ? = inconclusive; · = no result shown; [ ] = dose if it differs, or a comment. Unless noted, calls follow the shape of the dose curve; as a rule, active = well fitted curve in the direction sought with a large enough effect; inconclusive = small, poorly fitted or top-dose-only effect, or another doubt; inactive = no such curve, though single readings can be large; an effect the other way counts as inactive or inconclusive. Unless noted, % is scaled to controls: 0 for no effect and ±100 for the full control effect.

SMILES	DT40 TDP1 CPT	IL1B secr inh	HT1080NT lethal	HT1080 IDH1KD tx	DT40 TDP1 no CPT
COc1ccc(C2c3ccc(O)cc3Oc3ncn(Cc4ccco4)c(=N)c32)cc1 (configuration not stated)	12µM*	?	-6%	-2%	21µM*
CCCCn1c(N)c(N(CCC(C)C)C(=O)c2[nH]c(C)c(C(=O)OCC)c2C)c(=O)[nH]c1=O	-14%	9	3%	10%	-10%
C=C(C)CN1C(=O)C2(OCCO2)c2cc(Br)ccc21	1%	30	6%	3%	8%
COC(=O)c1c(C)oc2ccc(N(C(C)=O)S(=O)(=O)c3ccccc3)cc12	15µM*	-2	-9%	?	-105%
COc1ccc(/C=C2/CSC/C(=C/c3ccc(OC)c(OC)c3)C2=O)cc1OC	4.1µM*	-117*	5.8µM*	5.8µM*	2.9µM*
CCN(CC)CCn1c2c(c(SCC(=O)Nc3ccc(C)c(F)c3)nc1=O)CCCC2	?	?	-7%	-16%	?
Cc1ccc(S(=O)(=O)N2[C@@H](c3ccc(F)cc3)C(C(=O)O)=CC[C@H]2c2ccc3c(c2)OCO3)cc1	0%	33	0%	6%	3%
O=C(C(=O)N1CCC(c2ccccc2)CC1)c1ccc(F)c(F)c1	?	5	-8%	-15%	?
Cc1ccc(NC2=NCC(=O)N2C2CCCC2)cc1	9%	-6	6%	5%	-7%
COc1cc(OC)cc(C2=Cc3ccc(OC)cc3C(CC(C)=O)N2c2ccc(C#CC3(O)CCCCC3)cc2)c1 (configuration not stated)	?	-24	-17%	-24%	21µM*
CCOC(=O)/C(C#N)=C/c1cc(C)n(-c2ccccc2)c1C	16µM*	-12	4%	12%	21µM*
O=C(NCC1CCCN1S(=O)(=O)c1cccs1)C(=O)Nc1ccc(F)cc1 (configuration not stated)	-50%	-17	13%	12%	?
COc1ccc(OC)c(S(=O)(=O)NC(=O)C2(C)CCN2C(=O)c2ccco2)c1 (configuration not stated)	0%	3	24%	4%	-6%
O=C(Cc1ccccc1Cl)N1CCN(c2ncccn2)CC1	2%	11	2%	1%	-16%
COC(=O)C1=CN(c2ccc(F)cc2)C(N)=C(C#N)C1c1ccccc1 (configuration not stated)	?	0	-27%	?	21µM*
COc1ccccc1C1CCN(c2cc(O)ccc2[N+](=O)[O-])CC1	-21%	-6	?	?	?
COc1ccc(CN(C(=O)c2ccc(-c3ccccc3)[nH]2)C(C(=O)NC(C)(C)C)c2ccncc2)cc1 (configuration not stated)	?	-83*	-22%	15µM*	?
COc1cccc(C(O)c2nc3ccccc3n2C(C)C)c1 (configuration not stated)	-10%	?	4%	3%	-19%
CCOC(=O)c1c(C)[n+](-c2ccc(C)cc2)c(CC)c2cc(OC)c(OC)cc12	2.1µM*	21	?	?	2.6µM*
Cc1cccc(CSc2ncc(Cl)c(C(=O)Nc3nc4ccc(F)cc4s3)n2)c1	-29%	·	·	·	-27%
COc1ccc2cc(CNCCOCCOCCNCc3ccc4cc(OC)ccc4c3)ccc2c1	2.6µM*	-99*	?	16µM*	2.6µM*
CC(C)CN1CCC(=O)N([C@H](CSc2ccc(Br)cc2)Cc2ccccc2)CC1	15µM*	-53*	-1%	-5%	18µM*
O=C(NC1CCCCCCC1)c1ccc(Br)o1	-13%	-15	2%	-2%	4.6µM*
COc1cc(NC(=O)c2ccco2)ccc1NC(=O)C(C)C	-11%	-5	14%	18%	0%
COc1ccc(C2CC(c3ccc(OC)c(OC)c3)=NN2C(=O)c2ccccc2)cc1 (configuration not stated)	-25%	-12	3%	0%	-22%
